The values below come from PubChem BioAssay (Tox21).

Records with an inconclusive call do not appear. Values without a mark were called inactive. The source made the active and inactive calls. Calls follow the shape of the dose curve; as a rule, active = well fitted curve in the direction sought with a large enough effect in the repeat runs; inconclusive = weak or mixed curves; inactive = no such curve, though single readings can be large; an effect the other way counts as inactive or inconclusive.

Experiment [1] is described as follows: A CellTox Green Cytotoxicity Assay to monitor cytotoxicity in HEK293 cells - 40 hour (AID 1224871). Also: nearly all actives have a fitted effect of over 45% in size. Also: potency is read from the fitted curve at half-maximal effect. Put shortly:
(§1)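 Homogeneous no-lysis format: HEK293 cell suspension mixed with CellTox Green reagent, seeded, incubated 5 h at 37 C/5% CO2, then dosed by pintool with compound in DMSO.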

Experiment [2] can be described thus: qHTS RealTime-Glo MT Cell Viability Assay in HEK293 cells - 16 hour (AID 1224872). Also: top concentration of the series differs between compounds; nearly all actives have a fitted effect of over 50% in size. In a few lines: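 Reads taken at 0, 8, 16, 24, 32 and 40 h from the same wells. HEK293 cells (600/well) carried RealTime-Glo reagents from seeding, with compound added after a 5 h settle at 37 C.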
On the technique in general: In qHTS, concentration-response curves come from the screen itself.

Experiment [3] in a line: qHTS RealTime-Glo MT Cell Viability Assay in HepG2 cells - 8 hour (AID 1224873). Also: nearly all actives have a fitted effect of over 55% in size. In a few lines: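 HepG2 cells (600/well) mixed with RealTime-Glo MT reagent, settled 5 h at 37 C/5% CO2 before compound addition. Nonlytic NanoLuc luminescence from viable-cell prosubstrate reduction read repeatedly during 40 h treatment at 37 C.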
The nature of experiment [4]: qHTS RealTime-Glo MT Cell Viability Assay in HEK293 cells - 40 hour (AID 1224874). Also: nearly all actives have a fitted effect of over 50% in size. As to conditions: RealTime-Glo luminescence; max response: active compounds read low. In a few lines: (§2)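 Measured as luminescence from the same continuously cultured HEK293 wells at successive time points (0, 8, 16, 24, 32, 40 h) after compound addition. Reagent present from seeding; dosing at 5 h; incubation 37 C.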

The nature of experiment [5]: A CellTox Green Cytotoxicity Assay to monitor cytotoxicity in HEK293 cells - 24 hour (AID 1224875). Also: nearly all actives have a fitted effect of over 45% in size. Also: potency is read from the fitted curve at half-maximal effect. As to activity change: series mostly up to about 77 µM. Put shortly: as §1
Experiment [6] is described as follows: A CellTox Green Cytotoxicity Assay to monitor cytotoxicity in HepG2 cells - 16 hour (AID 1224876). Also: nearly all actives have a fitted effect of over 45% in size. In a few lines: (§3)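 Fluorescent DNA-binding dye, 600 HepG2 cells/well, 5 h preincubation then compound in DMSO; same plates read at 0–40 h, 37 C.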
A short description of experiment [7]: qHTS RealTime-Glo MT Cell Viability Assay in HepG2 cells - 32 hour (AID 1224877). Also: nearly all actives have a fitted effect of over 55% in size. Put shortly:
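HepG2 suspension premixed with RealTime-Glo reagents is plated at 600 cells per well and left 5 h at 37 C/5% CO2. Compounds in DMSO then go in, and bioluminescence reflecting viable cell number is recorded over 40 h.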

Experiment [8] in a line: A CellTox Green Cytotoxicity Assay to monitor cytotoxicity in HepG2 cells - 24 hour (AID 1224878). Also: nearly all actives have a fitted effect of over 45% in size. In a few lines: as §3
Experiment [9] can be described thus: A CellTox Green Cytotoxicity Assay to monitor cytotoxicity in HepG2 cells - 40 hour (AID 1224879). Also: nearly all actives have a fitted effect of over 40% in size. Put shortly:
as §3

The nature of experiment [10]: qHTS RealTime-Glo MT Cell Viability Assay in HEK293 cells - 0 hour (AID 1224880). Put shortly: as §2
% is scaled to controls: 0 for no effect and ±100 for the full control effect.

Consider `C=CC(=C)CCCC(C)(C)OC(C)=O`, for which the Potency result in [1], in [2], in experiment [3], in experiment [5], in experiment [6] and in [7] was “inactive” throughout. For the same compound, the Potency entry in experiment [8], in experiment [9] and in [10] was “inactive” throughout. Further, the max response in experiment [4] was -7.82%.

Turning to `C=CCNc1nc(NCC=C)nc(N2CCN(C(c3ccc(F)cc3)c3ccc(F)cc3)CC2)n1`, the Potency result in [1], in experiment [2], in experiment [3], in experiment [5], in [6] and in [7] was “inactive” each time. In addition, the Potency entry in experiment [8] and in experiment [9] was “inactive” in each case. In addition, the max response in experiment [4] was -23.1%.

In the case of `CCN(Cc1cccc(S(=O)(=O)O)c1)c1ccc(C(=C2C=CC(=[N+](CC)Cc3cccc(S(=O)(=O)[O-])c3)C=C2)c2ccccc2)cc1`, the Potency entry in experiment [1], in experiment [2], in [3], in experiment [5], in experiment [6] and in experiment [7] was “inactive” in each case. For the same compound, the Potency result in experiment [8] and in experiment [9] was “inactive” each time. Moreover, in experiment [4], the max response was 3.22%.

Turning to `CCOC(=N)CC(=O)OCC`, the Potency entry in experiment [1], in experiment [2], in [3], in experiment [5], in experiment [6] and in experiment [7] was “inactive” in each case. Further, the Potency result in [8] and in experiment [9] was “inactive” throughout. The max response in experiment [4] is -25%.

Turning to `O=C(O)c1cccnc1C(=O)O`, the Potency result in [1], in experiment [2], in experiment [3], in experiment [5], in [6] and in experiment [7] was “inactive” each time. In experiment [8], the Potency entry was “inactive”. The max response in [4] was -1.78%.

In the case of `O=C(O)c1ccc(CO)o1`, the Potency result in experiment [1], in experiment [2], in experiment [3], in experiment [5], in experiment [6] and in experiment [7] was “inactive” each time. In addition, the Potency result in [8], in experiment [9] and in experiment [10] was “inactive” in each case. The max response in [4] was -0.778%.

As to `O=C(O)c1cccc(O)c1`, the Potency entry in experiment [1], in experiment [2], in [3], in experiment [5], in experiment [6] and in [7] was “inactive” in each case. Besides, the Potency result in [8] and in [9] was “inactive” throughout. Also, the max response in [4] was 8.08%.

Take `CCC(C(=O)OCCN(CC)CC)c1ccccc1` (stereo not given): the Potency entry in experiment [1], in experiment [2], in [3], in experiment [5], in experiment [6] and in experiment [7] was “inactive” throughout. In experiment [8], the Potency entry is “inactive”. Besides, the max response in experiment [4] was 8.92%.

Regarding `CCn1cc(C(=O)O)c(=O)c2cc(F)c(N3CCNCC3)nc21`, the Potency entry in [1], in experiment [2], in experiment [3], in [5], in experiment [6] and in experiment [7] was “inactive” throughout. In addition, the Potency result in experiment [8] and in experiment [9] was “inactive” each time. The max response in [4] is 10.3%.

Consider `CC1(C)C(=O)N(Br)C(=O)N1Cl`, for which the Potency entry in experiment [1], in [2], in experiment [3], in experiment [5], in [6] and in [7] was “inactive” each time. Moreover, the Potency entry in experiment [8], in experiment [9] and in experiment [10] was “inactive” throughout. The max response in experiment [4] was 8.13%.

In the case of `CCCCC(=O)O[C@]1(C(=O)CO)CC[C@H]2[C@@H]3CCC4=CC(=O)CC[C@]4(C)[C@H]3[C@@H](O)C[C@@]21C`, the Potency result in [1], in experiment [2], in [3], in experiment [5], in experiment [6] and in [7] was “inactive” in each case. The Potency entry in [8] and in experiment [9] was “inactive” each time. Further, the max response in [4] is -24%.

`CCCCC/C(=C\c1ccccc1)CO`: the Potency was 43.1 µM (active) in experiment [1] and 48.4 µM (active) in experiment [5]. For the same compound, the Potency entry in [2], in [3], in [6], in experiment [7], in experiment [8] and in experiment [9] was “inactive” throughout. In addition, in [10], the Potency result was “inactive”. Besides, in experiment [4], the max response was -12.8%.

As for `OCCSc1ccccc1`, the Potency result in experiment [1], in experiment [2], in [3], in [5], in experiment [6] and in experiment [7] was “inactive” each time. Besides, the Potency result in experiment [8], in [9] and in [10] was “inactive” each time. The max response in experiment [4] is -28.1%.

Turning to `CC(=O)Nc1ccccc1C`, the Potency entry in experiment [1], in experiment [2], in [3], in experiment [5], in experiment [6] and in experiment [7] was “inactive” throughout. Moreover, the Potency result in experiment [8], in experiment [9] and in [10] was “inactive” in each case. Further, in [4], the max response was 1.18%.

For `CNC(=O)N(c1ccccc1)c1ccccc1`, the Potency result in [1], in [2], in experiment [3], in [5], in [6] and in [7] was “inactive” throughout. Besides, the Potency result in experiment [8], in experiment [9] and in experiment [10] was “inactive” each time. Further, in experiment [4], the max response is 10.9%.

With `CCCOCCOCCO`, the Potency result in experiment [1], in experiment [2], in experiment [3], in [5], in experiment [6] and in experiment [7] was “inactive” throughout. Further, the Potency result in [8] and in [9] was “inactive” each time. Also, the max response in experiment [4] is 2.29%.

With `O=C(O)c1snc(Cl)c1Cl`, the Potency entry in experiment [1], in experiment [2], in [3], in experiment [5], in [6] and in experiment [7] was “inactive” throughout. The Potency result in [8] and in experiment [9] was “inactive” each time. The max response in [4] was 13.2%.

Take `CCCCCC=CCC=CCCCCCCCC(=O)OCC`: the Potency result in experiment [1], in experiment [2], in experiment [3], in experiment [5], in experiment [6] and in [7] was “inactive” throughout. The Potency entry in experiment [8] and in [9] was “inactive” in each case. The max response in experiment [4] was -1.44%.

On to `CC1CN(c2cc3c(cc2F)c(=O)c(C(=O)O)cn3-c2ccc(F)cc2F)CCN1` (stereo not given), for which the cytotoxicity increase in experiment [1] was -7.27% [at 6.97 µM]; in [6] it was 0.798% [at 6.97 µM]; in [9], 1.74% [at 6.97 µM]. Besides, the activity change, negative = cytotoxicity in experiment [2] was 6.7% [at 6.97 µM]; in [10], 15.1% [at 6.97 µM]. For the same compound, in experiment [3], the viability change, negative = cytotoxic is 1.58% [at 6.97 µM]. The max response in experiment [4] is 2.82%. Also, in experiment [5], the activity change is -1.61% [at 6.97 µM, active compounds read high]. In addition, the activity change, negative = cytotoxic in experiment [7] is 0.449% [at 6.97 µM]. In addition, in experiment [8], the cytotoxicity was -0.333% [at 6.97 µM].

On to `C=CC(C)=CCC=C(C)C`, for which the Potency result in experiment [1], in experiment [2], in [3], in [5], in [6] and in experiment [7] was “inactive” throughout. The Potency result in experiment [8] and in experiment [9] was “inactive” in each case. Also, in [4], the max response is 4.34%.

In the case of `O=C(O)Cc1ccc(-c2ccccc2)cc1`, the Potency entry in experiment [1], in experiment [2], in experiment [3], in experiment [5], in [6] and in [7] was “inactive” throughout. Also, the Potency entry in [8] and in experiment [9] was “inactive” each time. Moreover, the max response in [4] is 10.5%.
